According to PubChem BioAssay (NCI):
Compounds without any hit were thinned out: in the full panel of roughly 83,000, 20% have a hit.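 Note: values are percent growth. 100 is the growth of untreated cells, values between 100 and 0 indicate rising inhibition; between -100 and 0 indicates cell death.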 Activity calls are given as the source filed them. How the source made its calls: active means growth percent below 10; inactive means the rest.

system: HL-60(TB) leukemia; assay: NCI-60 one-dose screen, 48 h (100 = growth as untreated, 0 = no growth, -100 = all killed); details: 10 µM unless noted

SMILES | growth
O=C(CSc1nc2ccccc2[nH]1)Nc1ccc(-c2nc3ccccc3s2)c(Cl)c1 | 62% (inactive)
Nc1ccc2c(c1Br)Cc1ccccc1-2 | 56.3% (inactive)
COc1cc(-c2nc(-c3nc4cc(C(=O)c5ccccc5)ccc4[nH]3)cc3c2[nH]c2ccccc23)cc(OC)c1OC | 89.7% (inactive)
Cc1nc(C)c(C)nc1C | 73.9% (inactive)
COc1cc(C(=O)n2nc(NCCCc3ccccc3)c3cc(N)ccc32)cc(OC)c1OC | 69.5% (inactive)
O=c1[nH]c(=S)c2c(n1CCCO)CCC2 | 95.6% (inactive)
C#CCNC(=O)[C@H](Cc1ccccc1)NC(=O)[C@]12CC[C@@H](C(=C)C)[C@@H]1[C@H]1CC[C@@H]3[C@@]4(C)CCC(=O)C(C)(C)[C@@H]4CC[C@@]3(C)[C@]1(C)CC2 | 33% (inactive)
CCOC(=O)Nc1cc2c(c(N)n1)N=C(c1ccccc1)CO2 | -0.963% (active)
CCCCOC(=O)c1ccc(NC(=O)C(C)N2CCOCC2)cc1 (stereo not given) | 82% (inactive)
COc1ccc(/C=C/c2c(C(=O)/C=C/c3cccs3)c(C)nc3ccccc23)cc1 | 69.6% (inactive)
O=C(/C=C/c1c[nH]c2ccccc12)c1ccc(O)c(CN2CCN(c3ccc(F)cc3)CC2)c1 | 97% (inactive)
CC(=O)Oc1ccc(C2OC(c3ccc4ccccc4c3OC(C)=O)=NN2C(C)=O)c(OC(C)=O)c1 (stereo not given) | -30.7% (active)
C=C1CCC2C3(C)COC(C)(C)OC3CCC2(C)C1C/C=C1/C(=O)OCC1OC(C)=O (stereo not given) | -43.8% (active)
CC[C@H](C)[C@@H](C(=O)OC)n1cc(CNC(=O)[C@@H](Cc2ccccc2)NC(=O)OCc2ccccc2)nn1 | 104% (inactive)
CC(=O)C1Cc2ccccc2C1=O (stereo not given) | 97.4% (inactive)
O=C(CSc1nnc(-c2ccc(NC(=O)c3cccnc3)cc2)o1)Nc1cccc(Br)c1 | 96.1% (inactive)
COC(=O)Cn1c2c(c3c(OC)cccc31)C(=O)c1ccccc1-2 | 75.6% (inactive)
O=C1CCC(=O)CC1 | 97.7% (inactive)
CC1CCN(Cc2ccc(NC(=O)c3cc4ccc5cccnc5c4[nH]3)cc2)CC1 | 11.5% (inactive)
COc1cc(CNc2oc(-c3ccccc3)c(-c3ccccc3)c2C#N)cc(CN2CCN(C)CC2)c1O | 75.7% (inactive)

SMILES | growth
Cn1cc(-c2ccc3cc(-c4ccc(CC(=O)Nc5cc(C(C)(C)C)nn5C)cc4)cnc3c2)cn1 | 25.2% (inactive)
COc1ccc(-c2nn(-c3cccc(Cl)c3)cc2-c2cc(-c3ccccc3)[nH]c(=O)c2C#N)cc1 | 111% (inactive)
Cc1ccc(C2=C/C(=C/c3ccc(Br)cc3)C(=O)N2CCc2ccc(S(N)(=O)=O)cc2)cc1 | 96.7% (inactive)
O=[N+]([O-])/C(=C\c1ccco1)c1ccccc1Cl | 81.6% (inactive)
N=c1c2c(=N)n3c(nc2nc2n1-c1ccccc1Sc1ccccc1-2)sc1cc(Cl)ccc13 | 50.3% (inactive)
COc1ccc(-c2cnnc3c(-c4cccc(C(F)(F)F)c4)cnn23)cc1 | 60.2% (inactive)
COc1c(C2CC(=O)Nc3c2cnn3Cc2ccco2)cc2c(c1OC)OCO2 (stereo not given) | -25.8% (active)
O=[N+]([O-])CC(c1ccccc1)c1c[nH]c2ccccc12 (stereo not given) | 7.86% (active)
Oc1[nH]c2cc(Cl)ccc2c1/C=c1/ccc2c(c1)N=C(c1cc(F)cc(F)c1)N=2 | -9.98% (active)
O=c1c2sc3ncc(Br)cc3c2ncn1-c1cccc(Cl)c1 | 84.5% (inactive)
Clc1ccc(N/N=C(\c2ccccc2)c2ccccn2)nc1 | -28.3% (active)
O=C(O)CCCc1cnc2c3sccc3nc(SCc3c(Cl)cccc3Cl)n12 | -26.5% (active)
COc1ccc2nc3ccccc3c(NCc3ccc(F)cc3)c2c1 | -34.6% (active)
Cn1c(=O)c2c(nc3n(-c4ccc(Cl)cc4Cl)c(Sc4nc(-c5ccccc5)c(C#N)c(=O)[nH]4)cn23)n(C)c1=O | 76.5% (inactive)
COc1ccc(Nc2ncccc2C(=O)NCc2cn(Cc3cc(OC)cc(OC)c3)nn2)cc1 | 91.6% (inactive)
O=c1[nH]nc(-c2ccc(Cl)cc2)cc1Cc1cccc([N+](=O)[O-])c1 | 109% (inactive)
CCCCCN1C=C/C(=C\C(=O)N2CCCc3ccccc32)c2ccccc21 | 54.8% (inactive)
O=C([C@H]1C[C@H]1c1ccc(S(F)(F)(F)(F)F)cc1)N1CCN(c2cc(Cl)ccc2C(F)(F)F)CC1 | 83.5% (inactive)
Cc1cc(N2CCOCC2)nc(N(CCCNc2ccnc3cc(Cl)ccc23)Cc2ccc3c(c2)OCO3)n1 | -60.9% (active)
CNC(=O)c1cnc(C)nc1-c1cc(C(C)(C)C)c(O)c(C(C)(C)C)c1 | 91.1% (inactive)
